# Experimental data reported in publication PMC11006913.
# Where a chain is given by its changes, count along the chain named.
# Tests used:
# Assay in all cases: PBM; 200 nM protein, PBS
# Conditions in all cases: dsDNA, one strand shown
# VENTX [1] = molecular target: T1, VENTX (Homo sapiens, UniProt O95231 78-163, R121Q)
# T1 sequence: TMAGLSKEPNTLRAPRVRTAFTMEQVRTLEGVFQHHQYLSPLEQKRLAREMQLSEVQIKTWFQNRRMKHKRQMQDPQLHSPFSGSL
# HOXA4 [2] = molecular target: HOXA4 (Homo sapiens, UniProt Q00056 201-287, W262R)
# VENTX [3] = molecular target: T2, VENTX (Homo sapiens, UniProt O95231 78-163)
# T2 sequence: T1 sequence with Q44R
# VENTX [4] = molecular target: T3, VENTX (Homo sapiens, UniProt O95231 78-163, Y115F)
# T3 sequence: T1 sequence with Y38F, Q44R
# HOXA2 [5] = molecular target: HOXA2 (Homo sapiens, UniProt O43364 129-215, R185T)
# HOXA4 [6] = molecular target: HOXA4 (Homo sapiens, UniProt Q00056 201-287, R217L)
# NKX2-6 [7] = molecular target: T4, NKX2-6 (Homo sapiens, UniProt A6NCS4 118-204, R150C)
# T4 sequence: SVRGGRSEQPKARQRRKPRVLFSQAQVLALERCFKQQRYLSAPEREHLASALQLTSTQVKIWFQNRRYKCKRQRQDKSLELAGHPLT
# MSX2 [8] = molecular target: MSX2 (Homo sapiens, UniProt P35548 130-214, R199I)
# HOXA2 [9] = molecular target: HOXA2 (Homo sapiens, UniProt O43364 129-215, R185K)
# HOXA4 [10] = molecular target: HOXA4 (Homo sapiens, UniProt Q00056 201-287)
# MSX2 [11] = molecular target: MSX2 (Homo sapiens, UniProt P35548 130-214)
# PROP1 [12] = molecular target: PROP1 (Homo sapiens, UniProt O75360 56-141)
# PROP1 [13] = molecular target: PROP1 (Homo sapiens, UniProt O75360 56-141, R99H)
# VAX1 [14] = molecular target: VAX1 (Homo sapiens, UniProt Q5SQQ9 86-172)
# PROP1 [15] = molecular target: PROP1 (Homo sapiens, UniProt O75360 56-141, F88S)
# MSX2 [16] = molecular target: MSX2 (Homo sapiens, UniProt P35548 130-214, F161Y)
# VAX1 [17] = molecular target: VAX1 (Homo sapiens, UniProt Q5SQQ9 86-172, T142I)
# HOXA2 [18] = molecular target: HOXA2 (Homo sapiens, UniProt O43364 129-215, Y150S)
# HOXA4 [19] = molecular target: HOXA4 (Homo sapiens, UniProt Q00056 201-287, W262F)
# HOXA2 [20] = molecular target: HOXA2 (Homo sapiens, UniProt O43364 129-215)
# VAX1 [21] = molecular target: VAX1 (Homo sapiens, UniProt Q5SQQ9 86-172, K157R)
# ALX4 [22] = molecular target: ALX4 (Homo sapiens, UniProt Q9H161 200-286)
# ALX4 [23] = molecular target: ALX4 (Homo sapiens, UniProt Q9H161 200-286, Q225E)
# ALX3 [24] = molecular target: ALX3 (Homo sapiens, UniProt O95076 139-225, N203Q)
# NKX2-6 [25] = molecular target: T5, NKX2-6 (Homo sapiens, UniProt A6NCS4 118-204)
# T5 sequence: T4 sequence with C33R
# ALX3 [26] = molecular target: ALX3 (Homo sapiens, UniProt O95076 139-225)
# ALX3 [27] = molecular target: ALX3 (Homo sapiens, UniProt O95076 139-225, L168Q)
# NKX2-6 [28] = molecular target: T6, NKX2-6 (Homo sapiens, UniProt A6NCS4 118-204, F151L)
# T6 sequence: T4 sequence with C33R, F34L
# ALX3 [29] = molecular target: ALX3 (Homo sapiens, UniProt O95076 139-225, L168V)
# ALX3 [30] = molecular target: ALX3 (Homo sapiens, UniProt O95076 139-225, N203S)
# HOXC10 [31] = molecular target: HOXC10 (Homo sapiens, UniProt Q9NYD6 254-340)
# HOXC10 [32] = molecular target: HOXC10 (Homo sapiens, UniProt Q9NYD6 254-340, K271E)
# Sequence of HOXC10 (Homo sapiens, UniProt Q9NYD6 254-340, K271E) (Q9NYD6 254-340 K271E): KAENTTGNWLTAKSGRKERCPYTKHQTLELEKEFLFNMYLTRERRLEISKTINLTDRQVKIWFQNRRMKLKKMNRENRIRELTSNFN
# Sequence of VAX1 (Homo sapiens, UniProt Q5SQQ9 86-172, K157R) (Q5SQQ9 86-172 K157R): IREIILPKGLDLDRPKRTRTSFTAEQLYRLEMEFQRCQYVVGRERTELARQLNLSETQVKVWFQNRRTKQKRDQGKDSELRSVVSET
# Sequence of VAX1 (Homo sapiens, UniProt Q5SQQ9 86-172, T142I) (Q5SQQ9 86-172 T142I): as the sequence (Q5SQQ9 86-172 K157R) above, with T57I, R72K counted along it
# Sequence of VAX1 (Homo sapiens, UniProt Q5SQQ9 86-172) (Q5SQQ9 86-172): as the sequence (Q5SQQ9 86-172 K157R) above, with R72K counted along it
# Sequence of MSX2 (Homo sapiens, UniProt P35548 130-214) (P35548 130-214): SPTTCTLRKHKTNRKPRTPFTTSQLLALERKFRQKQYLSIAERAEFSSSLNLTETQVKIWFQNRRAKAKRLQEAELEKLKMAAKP
# Sequence of PROP1 (Homo sapiens, UniProt O75360 56-141) (O75360 56-141): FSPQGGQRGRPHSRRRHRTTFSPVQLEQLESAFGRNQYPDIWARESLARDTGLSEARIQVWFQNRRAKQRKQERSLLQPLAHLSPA
# Sequence of ALX3 (Homo sapiens, UniProt O95076 139-225, N203Q) (O95076 139-225 N203Q): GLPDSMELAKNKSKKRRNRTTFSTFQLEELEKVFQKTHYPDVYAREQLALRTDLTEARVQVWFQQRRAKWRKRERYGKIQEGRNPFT
# Sequence of HOXA4 (Homo sapiens, UniProt Q00056 201-287, W262F) (Q00056 201-287 W262F): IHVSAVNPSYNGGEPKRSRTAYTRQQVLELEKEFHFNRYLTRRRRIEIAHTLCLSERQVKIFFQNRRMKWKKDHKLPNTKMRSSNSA
# Sequence of HOXA2 (Homo sapiens, UniProt O43364 129-215, R185T) (O43364 129-215 R185T): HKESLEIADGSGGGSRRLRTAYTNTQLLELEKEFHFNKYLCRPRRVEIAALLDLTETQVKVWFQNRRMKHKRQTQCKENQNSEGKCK
# Sequence of MSX2 (Homo sapiens, UniProt P35548 130-214, R199I) (P35548 130-214 R199I): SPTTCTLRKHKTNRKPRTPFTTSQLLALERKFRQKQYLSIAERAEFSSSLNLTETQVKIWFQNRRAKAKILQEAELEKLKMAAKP
# Sequence of HOXA2 (Homo sapiens, UniProt O43364 129-215, R185K) (O43364 129-215 R185K): as the sequence (O43364 129-215 R185T) above, with T57K counted along it
# Sequence of ALX3 (Homo sapiens, UniProt O95076 139-225, L168Q) (O95076 139-225 L168Q): as the sequence (O95076 139-225 N203Q) above, with L30Q, Q65N counted along it
# Sequence of HOXC10 (Homo sapiens, UniProt Q9NYD6 254-340) (Q9NYD6 254-340): as the sequence (Q9NYD6 254-340 K271E) above, with E18K counted along it
# Sequence of ALX4 (Homo sapiens, UniProt Q9H161 200-286) (Q9H161 200-286): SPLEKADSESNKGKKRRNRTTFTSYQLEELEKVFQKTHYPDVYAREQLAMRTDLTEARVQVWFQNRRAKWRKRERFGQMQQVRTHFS
# Sequence of HOXA2 (Homo sapiens, UniProt O43364 129-215) (O43364 129-215): as the sequence (O43364 129-215 R185T) above, with T57R counted along it
# Sequence of PROP1 (Homo sapiens, UniProt O75360 56-141, R99H) (O75360 56-141 R99H): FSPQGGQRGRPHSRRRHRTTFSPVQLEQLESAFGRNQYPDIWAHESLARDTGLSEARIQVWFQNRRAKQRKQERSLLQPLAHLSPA
# Sequence of PROP1 (Homo sapiens, UniProt O75360 56-141, F88S) (O75360 56-141 F88S): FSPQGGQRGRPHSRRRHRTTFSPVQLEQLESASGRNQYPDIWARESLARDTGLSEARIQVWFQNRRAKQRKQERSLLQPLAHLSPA
# Sequence of HOXA4 (Homo sapiens, UniProt Q00056 201-287, R217L) (Q00056 201-287 R217L): as the sequence (Q00056 201-287 W262F) above, with R17L, F62W counted along it
# Sequence of ALX3 (Homo sapiens, UniProt O95076 139-225) (O95076 139-225): as the sequence (O95076 139-225 N203Q) above, with Q65N counted along it
# Sequence of ALX3 (Homo sapiens, UniProt O95076 139-225, L168V) (O95076 139-225 L168V): as the sequence (O95076 139-225 N203Q) above, with L30V, Q65N counted along it
# Sequence of HOXA4 (Homo sapiens, UniProt Q00056 201-287, W262R) (Q00056 201-287 W262R): as the sequence (Q00056 201-287 W262F) above, with F62R counted along it
# Sequence of ALX3 (Homo sapiens, UniProt O95076 139-225, N203S) (O95076 139-225 N203S): as the sequence (O95076 139-225 N203Q) above, with Q65S counted along it
# Sequence of HOXA2 (Homo sapiens, UniProt O43364 129-215, Y150S) (O43364 129-215 Y150S): as the sequence (O43364 129-215 R185T) above, with Y22S, T57R counted along it
# Sequence of ALX4 (Homo sapiens, UniProt Q9H161 200-286, Q225E) (Q9H161 200-286 Q225E): as the sequence (Q9H161 200-286) above, with Q26E counted along it
# Sequence of MSX2 (Homo sapiens, UniProt P35548 130-214, F161Y) (P35548 130-214 F161Y): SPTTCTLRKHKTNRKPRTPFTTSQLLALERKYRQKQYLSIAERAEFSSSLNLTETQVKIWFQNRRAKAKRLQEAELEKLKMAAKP
# Sequence of HOXA4 (Homo sapiens, UniProt Q00056 201-287) (Q00056 201-287): as the sequence (Q00056 201-287 W262F) above, with F62W counted along it
sequence,measurement,setting,value
GCCAGGGC,binding signal,VENTX [1],"7.76 upbm affinity estimate (log intensity, higher = more binding, comparable within an allelic series)"
same,binding signal,HOXA4 [2],"9.77 upbm affinity estimate (log intensity, higher = more binding, comparable within an allelic series)"
same,binding signal,VENTX [3],"7.69 upbm affinity estimate (log intensity, higher = more binding, comparable within an allelic series)"
same,binding signal,VENTX [4],"7.85 upbm affinity estimate (log intensity, higher = more binding, comparable within an allelic series)"
same,binding signal,HOXA2 [5],"6.87 upbm affinity estimate (log intensity, higher = more binding, comparable within an allelic series)"
same,binding signal,HOXA4 [6],"9.77 upbm affinity estimate (log intensity, higher = more binding, comparable within an allelic series)"
same,binding signal,NKX2-6 [7],"9.13 upbm affinity estimate (log intensity, higher = more binding, comparable within an allelic series)"
same,binding signal,MSX2 [8],"9.52 upbm affinity estimate (log intensity, higher = more binding, comparable within an allelic series)"
same,binding signal,HOXA2 [9],"10.3 upbm affinity estimate (log intensity, higher = more binding, comparable within an allelic series)"
same,binding signal,HOXA4 [10],"9.7 upbm affinity estimate (log intensity, higher = more binding, comparable within an allelic series)"
same,binding signal,MSX2 [11],"9.44 upbm affinity estimate (log intensity, higher = more binding, comparable within an allelic series)"
same,binding signal,PROP1 [12],"6.61 upbm affinity estimate (log intensity, higher = more binding, comparable within an allelic series)"
same,binding signal,PROP1 [13],"6.73 upbm affinity estimate (log intensity, higher = more binding, comparable within an allelic series)"
same,binding signal,VAX1 [14],"7.25 upbm affinity estimate (log intensity, higher = more binding, comparable within an allelic series)"
same,binding signal,PROP1 [15],"6.44 upbm affinity estimate (log intensity, higher = more binding, comparable within an allelic series)"
same,binding signal,MSX2 [16],"9.44 upbm affinity estimate (log intensity, higher = more binding, comparable within an allelic series)"
same,binding signal,VAX1 [17],"7.16 upbm affinity estimate (log intensity, higher = more binding, comparable within an allelic series)"
same,binding signal,HOXA2 [18],"10.4 upbm affinity estimate (log intensity, higher = more binding, comparable within an allelic series)"
same,binding signal,HOXA4 [19],"9.81 upbm affinity estimate (log intensity, higher = more binding, comparable within an allelic series)"
same,binding signal,HOXA2 [20],"6.74 upbm affinity estimate (log intensity, higher = more binding, comparable within an allelic series)"
same,binding signal,VAX1 [21],"7.15 upbm affinity estimate (log intensity, higher = more binding, comparable within an allelic series)"
CGCCTGCC,binding signal,VENTX [1],"8.19 upbm affinity estimate (log intensity, higher = more binding, comparable within an allelic series)"
same,binding signal,VENTX [3],"8.35 upbm affinity estimate (log intensity, higher = more binding, comparable within an allelic series)"
same,binding signal,ALX4 [22],"7.81 upbm affinity estimate (log intensity, higher = more binding, comparable within an allelic series)"
same,binding signal,VENTX [4],"8.31 upbm affinity estimate (log intensity, higher = more binding, comparable within an allelic series)"
same,binding signal,ALX4 [23],"8.15 upbm affinity estimate (log intensity, higher = more binding, comparable within an allelic series)"
same,binding signal,NKX2-6 [7],"9.32 upbm affinity estimate (log intensity, higher = more binding, comparable within an allelic series)"
same,binding signal,ALX3 [24],"7.68 upbm affinity estimate (log intensity, higher = more binding, comparable within an allelic series)"
same,binding signal,NKX2-6 [25],"9.1 upbm affinity estimate (log intensity, higher = more binding, comparable within an allelic series)"
same,binding signal,ALX3 [26],"7.56 upbm affinity estimate (log intensity, higher = more binding, comparable within an allelic series)"
same,binding signal,VAX1 [14],"7.07 upbm affinity estimate (log intensity, higher = more binding, comparable within an allelic series)"
same,binding signal,ALX3 [27],"7.74 upbm affinity estimate (log intensity, higher = more binding, comparable within an allelic series)"
same,binding signal,NKX2-6 [28],"9.19 upbm affinity estimate (log intensity, higher = more binding, comparable within an allelic series)"
same,binding signal,ALX3 [29],"7.77 upbm affinity estimate (log intensity, higher = more binding, comparable within an allelic series)"
same,binding signal,VAX1 [17],"7.24 upbm affinity estimate (log intensity, higher = more binding, comparable within an allelic series)"
same,binding signal,ALX3 [30],"7.7 upbm affinity estimate (log intensity, higher = more binding, comparable within an allelic series)"
same,binding signal,VAX1 [21],"7.15 upbm affinity estimate (log intensity, higher = more binding, comparable within an allelic series)"
ACCCGTGC,binding signal,VENTX [1],"8.15 upbm affinity estimate (log intensity, higher = more binding, comparable within an allelic series)"
same,binding signal,VENTX [3],"8.32 upbm affinity estimate (log intensity, higher = more binding, comparable within an allelic series)"
same,binding signal,VENTX [4],"8.18 upbm affinity estimate (log intensity, higher = more binding, comparable within an allelic series)"
TCGATTAA,binding signal,VENTX [1],"11.4 upbm affinity estimate (log intensity, higher = more binding, comparable within an allelic series)"
same,binding signal,VENTX [3],"12.3 upbm affinity estimate (log intensity, higher = more binding, comparable within an allelic series)"
same,binding signal,VENTX [4],"11.2 upbm affinity estimate (log intensity, higher = more binding, comparable within an allelic series)"
CCCCTCAG,binding signal,VENTX [1],"8.25 upbm affinity estimate (log intensity, higher = more binding, comparable within an allelic series)"
same,binding signal,VENTX [3],"8.19 upbm affinity estimate (log intensity, higher = more binding, comparable within an allelic series)"
same,binding signal,HOXC10 [31],"10.1 upbm affinity estimate (log intensity, higher = more binding, comparable within an allelic series)"
same,binding signal,VENTX [4],"8.01 upbm affinity estimate (log intensity, higher = more binding, comparable within an allelic series)"
same,binding signal,HOXC10 [32],"10.1 upbm affinity estimate (log intensity, higher = more binding, comparable within an allelic series)"
